Most compounds without a hit are left out; they make up all but 3% or so of the library.
A549 viability – counter-screen for Nrf2 inhibitors: cytotoxicity in A549 cells; A549 ARE-Fluc cells, CellTiter-Fluor viability, 18-24 h; Potency, µM (highest dose often 46 µM), for the others: top-dose activity change, negative = cytotoxicity, most hits filed as inhibitors; actives 0.16% (n = 390,000); also: % is scaled to controls: 0 for no effect and ±100 for the full control effect
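A549 ARE_Fluc cells in 5% FBS OPTI-MEM were exposed to compounds in concentration-response for 18-24 h at 37 deg C. Viability was read by CellTiter-Fluor fluorescence (Ex 405/Em 525) after 30 min, before the luciferase read.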
TrxR1 substrate – is turned over as a substrate by rat TrxR1 | O89049 | purified TrxR1 substrate turnover, NADPH consumption readout | Potency, µM (top dose mostly 114 µM), for the others: top-dose activity change, negative = substrate turnover | actives 0.01% (n = 390,000); also: % is scaled to controls: 0 for no effect and ±100 for the full control effect; nearly all actives have a fitted effect of over 50% in size
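Rat TrxR1, dispensed at 90 nM, was prereduced with 400 uM NADPH (final) for 5 min at ~22 deg C, then incubated with compound 15 min before 400 uM selenite. A first-read NADPH fluorescence drop versus no-compound background flagged substrates.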
GALK inhibitor – blocks human galactokinase activity | actives 0.007% (n = 270,000) | Potency, µM (top dose mostly 57.5 µM), for inactives: at the top dose activity change, negative = inhibition, hits mostly inhibitors | AID 1868 | P51570 | Purified GALK, Kinase-Glo residual ATP luminescence; also: % is scaled to controls: 0 for no effect and ±100 for the full control effect
Target sequence (P51570 whole entry, looked up): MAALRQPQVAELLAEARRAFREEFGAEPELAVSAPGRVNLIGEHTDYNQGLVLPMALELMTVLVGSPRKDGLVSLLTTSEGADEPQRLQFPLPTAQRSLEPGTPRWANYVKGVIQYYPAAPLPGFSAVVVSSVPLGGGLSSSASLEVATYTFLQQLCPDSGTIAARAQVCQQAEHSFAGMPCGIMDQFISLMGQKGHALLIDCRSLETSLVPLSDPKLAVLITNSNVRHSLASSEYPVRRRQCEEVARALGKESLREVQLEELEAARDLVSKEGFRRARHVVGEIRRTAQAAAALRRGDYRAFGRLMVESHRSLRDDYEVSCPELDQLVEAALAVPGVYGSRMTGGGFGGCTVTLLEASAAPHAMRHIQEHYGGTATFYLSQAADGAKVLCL
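Human GALK (5 nM) with 35 uM ATP and 100 uM galactose in 20 mM HEPES pH 8.0, 5 mM MgCl2, 60 mM NaCl, 1 mM DTT, 0.01% BSA. After 1 h at room temperature, leftover ATP was read by Kinase-Glo Plus luminescence.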
Nrf2 ARE act – activators of Nrf2 (ARE) signaling | actives 0.31% (n = 410,000) | Potency, µM (titrated, usually from 46.1 µM), for inactives: top-dose activation, hits mostly activators | AREc32 ARE-luciferase reporter (MCF7-derived line), luminescence, 24 h; also: % of control where 0% means no effect; nearly all actives have a fitted effect of over 65% in size
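Cells of the AREc32 ARE-luciferase line are plated in OPTI-MEM containing 5% FBS and left overnight at 37 deg C. Compounds are pinned in, incubation continues 24 hr, and firefly luciferase signal is then measured.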
TrxR1 inh – inhibitors of rat thioredoxin reductase 1. recombinant rTrxR1, NADPH fluorescence consumption, selenite substrate. Potency, µM (top dose mostly 114 µM), inactives show at the top dose activity change, negative = inhibition, usual class: inhibitors. actives 1% (n = 390,000). AID 588453; also: % is scaled to controls: 0 for no effect and ±100 for the full control effect; nearly all actives have a fitted effect of over 65% in size
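Rat TrxR1 (90 nM in the dispensed reagent) was pre-reduced with 400 uM NADPH for 5 min at room temperature, then incubated with compound for 15 min. After 400 uM selenite was added, NADPH fluorescence (Ex 340/Em 450 nm) was followed for 8 min.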
Nrf2 inh – blocks Nrf2 signaling. A549 ARE-Fluc reporter, luciferase luminescence, 18-24 h. actives 2.1% (n = 360,000). AID 504444. Potency, µM (highest dose often 46 µM), for the others: top-dose activity change, negative = inhibition, usual class: inhibitors; also: % is scaled to controls: 0 for no effect and ±100 for the full control effect; nearly all actives have a fitted effect of over 60% in size
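Quantitative HTS in A549 cells stably bearing an antioxidant response element-firefly luciferase construct. Inhibition of Nrf2-driven transcription was scored by luminescence after 18-24 h of compound exposure at 37 °C.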
Numbers without * were called inactive; ? = inconclusive; . = not tested or not shown; [ ] = remark or other dose. Calls follow the shape of the dose curve; as a rule, active = well fitted curve in the direction sought with a large enough effect; inconclusive = small, poorly fitted or top-dose-only effect, or another doubt; inactive = no such curve, though single readings can be large; an effect the other way counts as inactive or inconclusive. Potency is read from the fitted curve at half-maximal effect.

SMILES	A549 viability	TrxR1 substrate	GALK inhibitor	Nrf2 ARE act	TrxR1 inh	Nrf2 inh
CCCCCN1C(C(=O)c2ccccc2)=C(NC(=O)c2ccc(OC)cc2)c2ccccc2S1(=O)=O	-15%	-6%	.	-1%	15%	-2%
CCc1ccc2oc(-c3cc(N=Cc4cccc(OC)c4O)ccc3O)nc2c1	-11%	-3%[57.1 µM]	-1%	10µM*	15%[57.1 µM]	?
COc1ccc(/C=C/c2ccccc2)cc1C1C2C=CCC(C)C2C(=O)N1Cc1ccccc1 (centres undefined)	12%	18%	.	.	17%	?
COc1ccccc1NC(=O)Nc1nc(CC(=O)N2CCN(c3ccccc3)CC2)cs1	-15%	-12%[57.1 µM]	.	2%	-11%[57.1 µM]	7.3µM*
O=C1CC(c2ccccc2)Sc2nc3ccccc3n21 (centres undefined)	4%	-14%[57.1 µM]	11%	?	27%[57.1 µM]	?
COCC(=O)N/N=C/c1c(C)[nH]n(-c2ccccc2)c1=O	?	5%[57.1 µM]	0%	2%	14%[57.1 µM]	15µM*
CCCCNc1cc(NC2CCCCC2)c2c3c(onc13)-c1ccccc1C2=O	-5%	-10%	.	1%	-11%	-5%
CCOc1ccc2[nH]c(=O)c(CN(Cc3nnnn3Cc3ccco3)C3CCCCC3)cc2c1	-11%	4%	-5%	0%	?	-2%
COCCn1nnnc1C(c1cc2c(C)cc(C)cc2[nH]c1=O)N1CCCCCC1 (centres undefined)	2%	0%	-3%	0%	40µM*	11%
Cc1cc(C)n2nc3nc(N4CCCCC4)nc(-c4ccco4)c3c2n1	-1%	3%[57.1 µM]	0%	11%	10µM*	.
C/C(CC(=O)Nc1ccc(Cl)c(C(F)(F)F)c1)=N\NC(=O)c1ccccc1O	?	1%	0%	9%	-16%	23µM*
O=C(c1cc(-c2ccc(Br)cc2)n[nH]1)N1CCN(S(=O)(=O)c2ccc(Br)cc2)CC1	-1%	4%	.	3%	13%	-9%
CCCC(=O)NC(=S)Nc1ccccc1C(=O)OC	-2%	5%[57.1 µM]	.	4%	-12%[57.1 µM]	6%
CCN1C(=O)S/C(=C/c2ccc(Sc3nc4ccccc4[nH]3)o2)C1=O	-8%	-9%	0%	8%	-20%	21µM*
Cc1cc(=O)[nH]c(N/N=C/c2ccccc2C(F)(F)F)n1	-2%	8%	-3%	3%	13%[57.1 µM]	13%
O=S(=O)(Nc1cc(Cl)ccc1-n1cncn1)c1cc(Br)ccc1Br	?	0%	.	0%	-3%	13µM*
CC(=O)N1CCc2c(sc3c2c(=O)n(-c2ccc(C)cc2)c(=O)n3Cc2c(F)cccc2Cl)C1	-13%	1%	.	-1%	5%	?
Cc1cccc(C(=O)Nc2scc(-c3ccc(Br)cc3)c2C(=O)O)c1	-15%	8%[57.1 µM]	.	-1%	5%[57.1 µM]	12µM*
NS(=O)(=O)c1cc(C(=O)OCC(=O)Nc2ccc(Cl)cc2[N+](=O)[O-])ccc1Cl	-6%	-14%[57.1 µM]	1%	0%	21%[57.1 µM]	-4%
COC(=O)c1cc(-c2ccc(Cl)cc2)c2c(=O)[nH]c(=O)n(C)c2n1	0%	41%	.	-1%	0%	?
Cc1ccc(Oc2nnc(-c3cccs3)c3ccccc23)cc1C	-8%	-17%	0%	1%	-17%	18µM*
O=C(c1ccc2c(c1)N(Cc1cccc(Cl)c1)C(=O)c1ccccc1S2=O)N1CCC(Cc2ccccc2)CC1 (centres undefined)	-14%	3%[57.1 µM]	.	4%	15%[57.1 µM]	.
Cc1ccc(C(=O)/C=C/C(=O)O)cc1	12%	-4%	-1%	22µM*	2.8µM*	4%
CN1CCC(=NOc2ccc([N+](=O)[O-])cc2)CC1	-1%	-2%[57.1 µM]	7%	2%	-1%[57.1 µM]	?
CCOC(=O)c1cnc2oc3ccccc3n2c1=O	0%	7%[57.1 µM]	8%	3%	9%[57.1 µM]	1%
SMILES	A549 viability	TrxR1 substrate	GALK inhibitor	Nrf2 ARE act	TrxR1 inh	Nrf2 inh
CNC(=O)c1cc(Oc2ccc(NC(=O)Nc3ccc(Cl)c(C(F)(F)F)c3)cc2)ccn1	?	-7%	.	-2%	19%	26µM*
O=C(C=Cc1ccco1)c1ccc2ccccc2c1	-3%	12%[57.1 µM]	.	7.9µM*	-8%[11.4 µM]	?
O=C(Nc1cccc(S(=O)(=O)NC2=NCCC2)c1)c1ccc(F)cc1	1%	-7%	.	-1%	8%	?
CCC(=O)NC(c1cc(Cl)c2cccnc2c1O)c1cccn1C (centres undefined)	-11%	.	.	.	.	26µM*
CCC(=O)N1CCc2cc(S(=O)(=O)CCC(=O)Nc3ccc(Cl)c(C(F)(F)F)c3)ccc21	-2%	-5%	.	23%	-2%	21µM*
CCOC(=O)c1ccc(N2C(=O)c3[nH]nc(-c4ccc(OCC)cc4)c3C2c2cccs2)cc1 (centres undefined)	-21%	-5%	.	5%	17%	18µM*
CC1=C(C(=O)Nc2ccc(C(=O)NCCCN3CCCCC3)cc2)SCCO1	-1%	-10%	4%	2%	-17%	12%
Cc1ccc(S(=O)(=O)Nc2ccc(NS(=O)(=O)c3ccc(C)cc3)c3ncccc23)cc1	-6%	.	.	.	.	?
CCn1c(=O)c2[nH]c(Cl)nc2n(CC)c1=O	.	.	.	-3%	.	.
CCOc1ccccc1NC(=O)C(CC(C)C)NS(=O)(=O)c1ccc2c(c1)oc(=O)n2C (centres undefined)	-8%	6%	.	0%	20%	5%
CCC1(OC(=O)CN(C)C)C(=O)OCc2c1cc1n(c2=O)Cc2cc3c(N)cccc3nc2-1 (centres undefined)	?	-9%[57.1 µM]	.	-1%	2%[11.4 µM]	0.65µM*
CC(=C\C(=O)O)/C(=C/c1ccc(C)o1)C(=O)O	0%	-5%	.	10%	71µM*	4%
Clc1ccc(Nc2ncnc3ccc(Br)cc23)cc1	-10%	19%[57.1 µM]	2%	4%	48%[57.1 µM]	13µM*
O=C(c1cc(-c2ccc(Br)cc2)n[nH]1)N1CCN(C(=O)c2ccccc2Br)CC1	-14%	-6%	-6%	6%	6%	26µM*
CCc1ccccc1NC(=O)CSc1nccn1C	2%	3%	.	-1%	9%	15%
COc1ccc(C(=O)Nc2cccc([N+](=O)[O-])c2)cc1Br	-24%	-8%	.	3%	5%[57.1 µM]	?
COc1cc(CN2c3ccccc3C(=O)CS2(=O)=O)cc(OC)c1	2%	6%	.	-1%	?	18%
Nc1nnc(-c2ccco2)s1	1%	1%	0%	0%	-7%	5%
